Drawing on the supplement of paper PMC10849652, this text covers log2 fold change for 6 targets.

Holding throughout (test): log2 fold change, soluble protein after heating vs DMSO (PISA); higher = thermal stabilisation; K562 cells, 10 uM, 30 min; active = over 0.2 and 3.5 SD of the protein, either way, in both replicates (recomputed)
Compound in assay [1]: CN1CCN(c2nc(C3=C(c4c[nH]c5ccccc45)C(=O)NC3=O)c3ccccc3n2)CC1 [sotrastaurin]
The essentials: (§1)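 K562 cells at 2×10^6 cells/mL were treated with 10 μM compound for 30 min. Aliquots were heated for 3 min across 48°C-58°C, pooled, and extracted in PBS with 0.5% NP-40 at 4°C; soluble protein was the supernatant after 21,000xg for 90 min. Soluble protein was quantified by TMTpro 16plex LC-MS/MS with channel sums equalised, and reported as log2 fold change in thermal stability against DMSO controls, with values from duplicates.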

Compound in assay [2]: CN1CC[C@H](c2c(O)cc(O)c3c(=O)cc(-c4ccccc4Cl)oc23)[C@H](O)C1 [alvocidib]
A digest of the protocol:
as §1

Compound in assay [3]: CN1CCc2c(c3ccccc3n2Cc2ccc(C(=O)NO)cc2)C1 [Tubastatin A]
The essentials: as §1

Compound in assay [4]: CNC(=O)C1=CC=CC=C1NC2=NC(=NC=C2Cl)NC3=C(C=C(C=C3)N4CCOCC4)OC
The essentials:
as §1

Compound in assay [5]: CNC(=O)c1ccc(Nc2ncc(C(F)(F)F)c(NCc3nccnc3N(C)S(C)(=O)=O)n2)cc1 [defactinib]
The essentials:
as §1

Compound in assay [6]: CNCc1ccc(-c2[nH]c3cc(F)cc4c3c2CCNC4=O)cc1 [rucaparib]
A digest of the protocol: as §1

Compound in assay [7]: COC(=O)N[C@@H](C)CNc1nccc(-c2cn(C(C)C)nc2-c2cc(Cl)cc(NS(C)(=O)=O)c2F)n1 [encorafenib]
A digest of the protocol:
as §1

Compound in assay [8]: COC(=O)[C@H](CCSC)NC(=O)C1=C(C=C(C=C1)NC[C@H](CS)N)C2=CC=CC=C2
The essentials:
as §1

Compound in assay [9]: COC1=CC=C(C=C1)CN2C=CC3=C2C=C(C=C3)C(=O)NO
A digest of the protocol:
as §1

Compound in assay [10]: CON(C)C(=O)N1N=C(c2cc(F)ccc2F)S[C@@]1(CCCN)c1ccccc1 [filanesib]
The essentials: as §1

Compound in assay [11]: CO[C@H]1C[C@@H]2CC[C@@H](C)[C@@](O)(O2)C(=O)C(=O)N2CCCC[C@H]2C(=O)O[C@H]([C@H](C)C[C@@H]2CC[C@H](n3cnnn3)[C@H](OC)C2)CC(=O)[C@H](C)/C=C(\C)[C@@H](O)[C@@H](OC)C(=O)[C@H](C)C[C@H](C)/C=C/C=C/C=C/1C [zotarolimus]
A digest of the protocol:
as §1

Compound in assay [12]: COc1cc(C(=O)O)ccc1NC(=O)[C@@H]1N[C@@H](CC(C)(C)C)[C@](C#N)(c2ccc(Cl)cc2F)[C@H]1c1cccc(Cl)c1F [idasanutlin]
The essentials:
as §1

Compound in assay [13]: COc1cc2nc(-c3cc(F)ccc3O)nc(N[C@@H]3CNC[C@H]3C(C)(C)O)c2cc1OC
A digest of the protocol:
as §1

Compound in assay [14]: COc1cc2ncnc(Nc3ccc(F)c(Cl)c3)c2cc1OCCCN1CCOCC1 [gefitinib]
The essentials:
as §1

Compound in assay [15]: CS(=O)(=O)CCNCc1ccc(-c2ccc3ncnc(Nc4ccc(OCc5cccc(F)c5)c(Cl)c4)c3c2)o1 [lapatinib]
A digest of the protocol:
as §1

Compound in assay [16]: CS(=O)(=O)N1CCN(Cc2cc3nc(-c4cccc5[nH]ncc45)nc(N4CCOCC4)c3s2)CC1 [pictilisib]
A digest of the protocol:
as §1

Compound in assay [17]: COc1cc(Nc2ncc3c(n2)-c2ccc(Cl)cc2C(c2c(F)cccc2OC)=NC3)ccc1C(=O)O [alisertib]
The essentials:
as §1

Compound in assay [18]: COc1cccc2cc(-c3nc([C@H]4CC[C@H](C(=O)O)CC4)n4ncnc(N)c34)[nH]c12
A digest of the protocol: as §1

Compound in assay [19]: CN1CCN(CCOc2cc(OC3CCOCC3)c3c(Nc4c(Cl)ccc5c4OCO5)ncnc3c2)CC1 [saracatinib]
A digest of the protocol: as §1

Compound in assay [20]: CNc1nc(-c2ccc3c(N)n[nH]c3c2)cc(N2C[C@@H](C(=O)NC3CCCCC3)CC[C@H]2C)n1
The essentials: as §1

Of roughly 7,900 targets only a part is listed; those with a hit were picked by preference. About 0.6% of all pairs of compound and target were hits. A number with no mark means an inactive call.

Sequence of UniProt P43003 (P43003 whole entry, looked up): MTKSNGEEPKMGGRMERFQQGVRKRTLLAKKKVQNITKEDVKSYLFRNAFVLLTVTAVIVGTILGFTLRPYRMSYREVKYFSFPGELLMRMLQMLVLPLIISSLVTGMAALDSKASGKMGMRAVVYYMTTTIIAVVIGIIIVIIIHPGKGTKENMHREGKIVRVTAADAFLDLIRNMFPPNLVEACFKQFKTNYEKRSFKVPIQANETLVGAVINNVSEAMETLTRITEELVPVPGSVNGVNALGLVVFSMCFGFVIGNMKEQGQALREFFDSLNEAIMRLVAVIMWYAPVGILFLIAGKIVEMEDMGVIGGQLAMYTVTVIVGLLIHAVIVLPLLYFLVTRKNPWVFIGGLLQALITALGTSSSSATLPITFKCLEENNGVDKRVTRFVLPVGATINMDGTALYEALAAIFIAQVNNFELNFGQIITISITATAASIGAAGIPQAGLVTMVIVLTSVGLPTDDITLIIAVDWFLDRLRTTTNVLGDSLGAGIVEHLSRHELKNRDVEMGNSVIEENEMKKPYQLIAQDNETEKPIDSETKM
Sequence of UniProt Q7Z6E9 (Q7Z6E9 whole entry, looked up): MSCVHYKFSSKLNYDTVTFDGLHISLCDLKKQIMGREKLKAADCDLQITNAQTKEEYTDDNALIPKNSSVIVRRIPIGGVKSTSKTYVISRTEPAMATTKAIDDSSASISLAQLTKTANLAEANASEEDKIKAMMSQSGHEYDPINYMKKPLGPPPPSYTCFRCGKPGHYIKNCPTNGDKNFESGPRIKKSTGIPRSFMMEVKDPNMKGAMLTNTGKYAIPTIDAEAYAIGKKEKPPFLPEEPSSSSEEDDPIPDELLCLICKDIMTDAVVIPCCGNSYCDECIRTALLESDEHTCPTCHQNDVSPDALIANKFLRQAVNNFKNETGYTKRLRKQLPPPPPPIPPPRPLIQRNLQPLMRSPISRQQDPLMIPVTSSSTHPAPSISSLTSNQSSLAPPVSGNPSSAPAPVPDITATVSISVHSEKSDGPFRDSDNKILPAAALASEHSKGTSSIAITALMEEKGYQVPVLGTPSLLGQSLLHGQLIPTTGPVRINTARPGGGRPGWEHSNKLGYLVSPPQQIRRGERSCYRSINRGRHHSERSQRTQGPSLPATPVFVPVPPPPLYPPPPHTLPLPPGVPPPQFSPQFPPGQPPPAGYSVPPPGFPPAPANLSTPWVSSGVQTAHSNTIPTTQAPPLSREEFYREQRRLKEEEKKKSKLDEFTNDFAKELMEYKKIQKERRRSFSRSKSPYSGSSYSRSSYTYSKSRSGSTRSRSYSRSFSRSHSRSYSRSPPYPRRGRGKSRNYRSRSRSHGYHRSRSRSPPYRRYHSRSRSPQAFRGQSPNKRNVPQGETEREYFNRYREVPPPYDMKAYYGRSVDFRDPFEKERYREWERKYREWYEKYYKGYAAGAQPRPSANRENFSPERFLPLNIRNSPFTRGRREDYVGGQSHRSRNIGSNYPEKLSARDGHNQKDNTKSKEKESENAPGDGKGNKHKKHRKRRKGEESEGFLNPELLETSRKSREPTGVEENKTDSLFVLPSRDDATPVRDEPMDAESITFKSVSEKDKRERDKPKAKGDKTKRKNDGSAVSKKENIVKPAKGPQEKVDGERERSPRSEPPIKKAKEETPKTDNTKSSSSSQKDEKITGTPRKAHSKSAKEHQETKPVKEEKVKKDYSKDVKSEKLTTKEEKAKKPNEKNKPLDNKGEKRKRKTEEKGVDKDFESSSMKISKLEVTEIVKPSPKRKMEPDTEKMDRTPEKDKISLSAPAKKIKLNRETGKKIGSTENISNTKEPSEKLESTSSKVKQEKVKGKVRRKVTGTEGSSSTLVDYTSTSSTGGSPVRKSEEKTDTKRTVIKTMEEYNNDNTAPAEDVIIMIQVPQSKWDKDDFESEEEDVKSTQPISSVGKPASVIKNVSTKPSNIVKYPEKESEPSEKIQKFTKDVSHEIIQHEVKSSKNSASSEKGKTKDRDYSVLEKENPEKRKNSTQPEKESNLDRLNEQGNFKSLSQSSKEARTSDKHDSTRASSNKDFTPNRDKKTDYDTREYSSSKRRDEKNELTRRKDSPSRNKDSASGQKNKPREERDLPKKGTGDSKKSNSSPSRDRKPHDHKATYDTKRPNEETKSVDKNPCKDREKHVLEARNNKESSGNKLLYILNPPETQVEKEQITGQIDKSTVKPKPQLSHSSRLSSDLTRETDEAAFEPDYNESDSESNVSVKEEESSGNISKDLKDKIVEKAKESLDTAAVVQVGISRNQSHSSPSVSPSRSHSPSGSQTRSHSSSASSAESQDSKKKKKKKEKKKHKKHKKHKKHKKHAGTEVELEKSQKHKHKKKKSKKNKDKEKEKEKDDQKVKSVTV
Sequence of UniProt A1X283 (A1X283 whole entry, looked up): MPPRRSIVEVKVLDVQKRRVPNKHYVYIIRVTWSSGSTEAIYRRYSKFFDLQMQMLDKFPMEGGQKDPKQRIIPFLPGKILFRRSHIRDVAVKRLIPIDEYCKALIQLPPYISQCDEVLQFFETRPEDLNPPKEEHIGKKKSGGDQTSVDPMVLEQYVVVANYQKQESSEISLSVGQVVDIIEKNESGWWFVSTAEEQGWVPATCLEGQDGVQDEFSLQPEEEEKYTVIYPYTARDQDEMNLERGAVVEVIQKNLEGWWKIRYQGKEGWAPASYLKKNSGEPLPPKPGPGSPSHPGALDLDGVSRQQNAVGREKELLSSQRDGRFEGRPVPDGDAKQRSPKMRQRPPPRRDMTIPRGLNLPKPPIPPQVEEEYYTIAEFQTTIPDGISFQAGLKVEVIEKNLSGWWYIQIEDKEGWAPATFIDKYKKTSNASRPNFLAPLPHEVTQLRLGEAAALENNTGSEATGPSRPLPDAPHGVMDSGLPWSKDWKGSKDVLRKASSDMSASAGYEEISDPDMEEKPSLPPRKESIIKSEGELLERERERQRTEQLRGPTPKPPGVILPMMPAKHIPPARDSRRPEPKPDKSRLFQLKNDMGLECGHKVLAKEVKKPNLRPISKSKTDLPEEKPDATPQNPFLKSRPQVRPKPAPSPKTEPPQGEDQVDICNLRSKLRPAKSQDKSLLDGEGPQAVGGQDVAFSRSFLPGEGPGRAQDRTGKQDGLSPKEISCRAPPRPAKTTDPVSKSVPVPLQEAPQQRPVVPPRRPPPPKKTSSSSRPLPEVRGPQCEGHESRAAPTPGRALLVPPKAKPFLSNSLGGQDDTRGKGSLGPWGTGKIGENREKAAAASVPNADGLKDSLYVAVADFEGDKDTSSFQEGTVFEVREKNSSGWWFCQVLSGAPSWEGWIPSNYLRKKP
Sequence of UniProt Q9BWJ5 (Q9BWJ5 whole entry, looked up): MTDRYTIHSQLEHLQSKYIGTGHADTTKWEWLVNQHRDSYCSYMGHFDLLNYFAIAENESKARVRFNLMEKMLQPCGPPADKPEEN

In the case of RAB3IL1 (UniProt E9PK89), the log2 fold change in assay [1] was -0.082; in [2], 0.009; in [3], -0.095; in assay [4], -0.011; in assay [5], -0.016; in [6] it was -0.074. Moreover, the log2 fold change in [7] is 0.084; in assay [8], 0.045; in assay [9] it was 0.031; in assay [10], -0.22; in assay [11], 0.093; in assay [12], -0.035. Moreover, the log2 fold change in assay [13] is 0.097; in assay [14], -0.034; in assay [15] it was 0.063; in assay [16], -0.075.

For the target RPS19 (UniProt M0R2L9), the log2 fold change in assay [3] is -0.186; in assay [12], -0.034; in [17], -0.463; in [13], -0.158; in [14], 0.375; in assay [18], -0.331. Besides, the log2 fold change in assay [15] was -0.341.

Consider SLC1A3 (UniProt P43003), for which the log2 fold change was 0.277 in assay [19]; 0.056 in assay [2]; -0.157 in assay [3]; -0.034 in [4]; -0.013 in [5]; 0.027 in assay [6]. Further, the log2 fold change in [20] is 0.481 (active); in [7], 0.072; in [8], 0.106; in assay [11] it was -0.097; in assay [12], 0; in assay [17] it was 0.017. Also, the log2 fold change in assay [13] was 0.118; in assay [14], -0.023; in assay [18] it was 0.012; in assay [15] it was -0.03; in assay [16] it was 0.02.

On to SF3B5 (UniProt Q9BWJ5), for which the log2 fold change in [19] was -0.382; in assay [1] it was 0.055; in assay [3], 0.048; in assay [4] it was 0.023; in assay [5] it was -0.039; in [6], 0.086. Besides, the log2 fold change was -0.015 in [20]; -0.025 in assay [7]; 0.061 in assay [8]; 0.19 in assay [9]; 0.2 in [10]; 0.085 in assay [12]. Also, the log2 fold change was -0.122 in assay [17]; -0.026 in assay [13]; 0.027 in assay [14]; 0.044 in assay [18]; -0.051 in assay [15]; -0.069 in assay [16].

Consider SH3PXD2B (UniProt A1X283), for which the log2 fold change in assay [1] is -0.017; in assay [2], -0.047; in [3], -0.013; in assay [4] it was 0.061; in assay [5] it was 0.013; in assay [6] it was 0.238. Further, the log2 fold change in assay [7] is 0.011; in [8] it was 0.359; in [10], -0.06; in assay [11], -0.003; in assay [12], -0.174; in assay [17] it was -0.02. In addition, the figures for the log2 fold change in assay [14], in assay [18] and in [16] were 0.149, -0.037 and 0.162, respectively.

Regarding RBBP6 (UniProt Q7Z6E9), the log2 fold change in assay [1] was 0.11; in [2], -0.17; in assay [3] it was 0.074; in [4] it was -0.006; in assay [5], -0.056; in assay [6], 0.067. Moreover, the log2 fold change was 0.055 in assay [7]; 0.04 in assay [8]; 0.101 in [9]; 0.468 (active) in assay [10]; -0.052 in [11]; 0.089 in assay [12]. The log2 fold change in assay [17] was 0.044; in [13], -0.099; in assay [14], -0.02; in assay [18], 0.146; in assay [15], 0.101; in assay [16] it was 0.016.
